Only some compounds are listed: those with a hit (about 19% of all), similar ones and a draw of the others.
HT1080 IDH1KD tx – qHTS for induction of synthetic lethality in tumor cells producing 2HG: qHTS for the HT-1080-IDH1KD cell line | Potency, µM (doses to about 46.1 µM), without a hit: at the highest dose activity, negative = toxicity, actives largely listed as cytotoxic | AID 686971, 2013 | 2% of 360,000 active | HT-1080 IDH1 knockdown viability, ATP luminescence, 48 h;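 further: potency means the concentration at half of the fitted maximal effect; 0% = DMSO wells and -100% = cell-free medium wells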
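% activity derives from luminescence (CellTiter-Glo), normalised to DMSO and no-cell wells. HT-1080-IDH1KD cells, 750/well, had 48 h compound exposure at 37 °C.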
TDP1 cell CPT – qHTS for Inhibitors of human tyrosyl-DNA phosphodiesterase 1 (TDP1): qHTS in cells in presence of CPT; chicken DT40 Tdp1-/-;hTDP1 cells + 20 nM CPT, ATP luminescence, 48 h; Potency, µM (doses to about 46.2 µM), for inactives: top-dose activity change, negative = growth inhibition, actives largely listed as inhibitors; 12% of 420,000 active; AID 686979, 2013; further: potency means the concentration at half of the fitted maximal effect; nearly all actives have a fitted effect of over 55% in size
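Chicken DT40 Tdp1-/- cells complemented with human TDP1, 400 cells/well, exposed to compounds plus 20 nM camptothecin for at least 48 h at 37 C; viability read as ATP content by CellTiter-Glo luminescence.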
HT1080NT lethal – qHTS for induction of synthetic lethality in tumor cells producing 2HG: qHTS for the HT-1080-NT fibrosarcoma cell line; HT-1080-NT fibrosarcoma viability, CellTiter-Glo ATP luminescence, 48 h; Potency, µM (highest dose often 46.1 µM), inactives show at the highest dose activity, negative = less viability, usual class: cytotoxic; 1.6% of 360,000 active;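 further: NT is the 2HG producing partner of a matched IDH1 knockdown line; potency means the concentration at half of the fitted maximal effect; 0% = DMSO-treated cells and -100% = media-only wells without cells; nearly all actives have a fitted effect of over 55% in size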
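HT-1080-NT; 750 cells/well; 5% FBS RPMI; 48 h compound, 37 degrees C; CellTiter-Glo luminescence; curve fitting and curve-class assignment.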
TDP1 cell noCPT – qHTS for Inhibitors of human tyrosyl-DNA phosphodiesterase 1 (TDP1): qHTS in cells in absence of CPT | Potency, µM (series often up to 46.2 µM), for inactives: at the top dose activity change, negative = growth inhibition, actives largely listed as inhibitors | 15% of 420,000 active | DT40 Tdp1-/- hTDP1 cells, no CPT, ATP luminescence, 48 h; further: potency means the concentration at half of the fitted maximal effect; nearly all actives have a fitted effect of over 55% in size
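Chicken DT40 Tdp1-/- cells complemented with human TDP1, screened without camptothecin (DMSO vehicle only), 400 cells/well. Compounds pin-transferred, cells incubated at 37 °C for at least 48 hr. Growth read as ATP-dependent luminescence (CellTiter-Glo, 30 min at RT).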
IL-1B inflam inh – qHTS for Inhibitors of Inflammasome Signaling: IL-1-beta AlphaLISA Primary Screen; THP-1 LPS/ATP IL-1B secretion, AlphaLISA, 16 h; hits give low values; activity change, % at 57.5 µM; 4.7% of 360,000 active; in the data active means activity change below about -50%; inconclusive means mostly about -30% to -49%
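Secreted IL-1B measured by AlphaLISA bead assay after 16 h compound exposure of THP-1 cells; compounds (final up to 57.5 uM) added 1 h before LPS (250 ng/mL) and ATP (1.25 mM) stimulation; lower signal means less secretion.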
Active calls of the source: *; ! = a repeat was not active. Unless noted, the call rests on the fitted dose curve; in most records, active means well fitted curve in the direction sought with a large enough effect; inconclusive means small, poorly fitted or top-dose-only effect, or another doubt; inactive means no such curve, though single readings can be large; an effect the other way counts as inactive or inconclusive. Unless noted, on the % scale 0 is the no-effect control and ±100 the full control effect.

C[C@@H]1CN([C@@H](C)CO)S(=O)(=O)c2ccc(/C=C/c3ccccc3)cc2O[C@@H]1CN(C)Cc1ccc(C(=O)O)cc1 was read as HT1080 IDH1KD tx -14%, TDP1 cell CPT 16µM*, HT1080NT lethal -4%, TDP1 cell noCPT 21µM* and IL-1B inflam inh 15.
CC(C)C1Cc2nc(Cl)c(C#N)cc2CO1 (centres undefined) was read as HT1080 IDH1KD tx 10%, TDP1 cell CPT 0%, HT1080NT lethal 17%, TDP1 cell noCPT -12% and IL-1B inflam inh 6.
Cc1c(Cl)cccc1NC(=O)Nc1nnc(N(C)C2CCCCC2)s1 was read as TDP1 cell CPT 15µM* and TDP1 cell noCPT 16µM*.
Screening CC(C)(C)c1cnnn1-c1ccc(NC(=O)c2ccc3c(c2)OCO3)cc1 returned HT1080 IDH1KD tx -4%, TDP1 cell CPT inconclusive, HT1080NT lethal 6%, TDP1 cell noCPT 21µM* and IL-1B inflam inh -15.
For O=C(NCCN1CCOCC1)c1ccc(F)cc1 the results were HT1080 IDH1KD tx -2%, TDP1 cell CPT -2%, HT1080NT lethal 0%, TDP1 cell noCPT -7% and IL-1B inflam inh -4.
`O=S(=O)(c1ccc(NC(=S)NCCC(c2ccccc2)c2ccccc2)cc1)N1CCOCC1` gave HT1080 IDH1KD tx inconclusive, TDP1 cell CPT 21µM*, HT1080NT lethal -27%, TDP1 cell noCPT 23µM* and IL-1B inflam inh -16.
COc1cc(OC)c(N(C)S(=O)(=O)c2cccc(C(=O)Nc3nccs3)c2)cc1Cl was read as HT1080 IDH1KD tx inconclusive, TDP1 cell CPT inconclusive, HT1080NT lethal -27%, TDP1 cell noCPT 18µM* and IL-1B inflam inh -14.
For O=C(CN(C(=O)c1ccc(Cl)cc1)C1CCCCC1)Nc1ccc(Cl)c([N+](=O)[O-])c1 the results were HT1080 IDH1KD tx inconclusive, TDP1 cell CPT 16µM*, HT1080NT lethal inconclusive, TDP1 cell noCPT 15µM* and IL-1B inflam inh inconclusive.
For CSc1nnc2c(n1)OC(c1cccc(O)c1Cl)Nc1ccccc1-2 (centres undefined) the results were TDP1 cell CPT -10% and TDP1 cell noCPT inconclusive.
`CN(C(=O)C1CCCN(c2ncnc3c2nc2n3CCCCC2)C1)c1ccccc1F` (centres undefined) gave TDP1 cell CPT 23µM* and TDP1 cell noCPT 12µM*.
COc1ccc(-c2cc(-c3ccccc3)nc3c2COc2ccccc2-3)cc1 was read as TDP1 cell CPT -27% and TDP1 cell noCPT -21%.
Cc1cc(NC(=O)c2c(F)cccc2F)n(-c2nc3ccccc3[nH]2)n1 was read as HT1080 IDH1KD tx 10µM*, TDP1 cell CPT inconclusive, HT1080NT lethal inconclusive, TDP1 cell noCPT 11µM* and IL-1B inflam inh inconclusive.
Screening CCOC(=O)c1ccc(S(=O)(=O)N2CCN(C(=O)CSc3nc4ccccc4o3)CC2)cc1 returned HT1080 IDH1KD tx -6%, TDP1 cell CPT 12µM*, HT1080NT lethal 1%, TDP1 cell noCPT 12µM* and IL-1B inflam inh 0.
CCCCNC(=O)c1cc(-c2ccc(OC)cc2)nc2n[nH]c(-c3cccc([N+](=O)[O-])c3)c12 was read as TDP1 cell CPT 21µM* and TDP1 cell noCPT 18µM*.
Nc1cc(C(=O)c2ccccc2)ccc1[N+](=O)[O-] was read as HT1080 IDH1KD tx -1%, TDP1 cell CPT -6%, HT1080NT lethal 5%, TDP1 cell noCPT 0% and IL-1B inflam inh inconclusive.
Screening COc1ccccc1CC(=O)N1CCN(c2ccc([N+](=O)[O-])cc2)CC1 returned HT1080 IDH1KD tx -8%, TDP1 cell CPT 15µM*, HT1080NT lethal -11%, TDP1 cell noCPT 9.2µM* and IL-1B inflam inh inconclusive.
For O=C(Nc1ccccc1Cl)c1ccc([N+](=O)[O-])o1 the results were HT1080 IDH1KD tx 21µM*, TDP1 cell CPT inconclusive, HT1080NT lethal inconclusive, TDP1 cell noCPT 29µM* and IL-1B inflam inh -97*.
CCOC(=O)[C@]12CCCC=C1N(CCC1=CCCCC1)C(=O)[C@H](CC(=O)NCCc1ccccc1OC)C2 was read as HT1080 IDH1KD tx inconclusive, TDP1 cell CPT 13µM*, HT1080NT lethal -18%, TDP1 cell noCPT 13µM* and IL-1B inflam inh -24.
Screening O=C(CSc1n[nH]c(-c2ccccc2)n1)N1CCOCC1 returned HT1080 IDH1KD tx inconclusive, TDP1 cell CPT -13%, HT1080NT lethal 15%, TDP1 cell noCPT -16% and IL-1B inflam inh -22.
Cc1cccc(CN2C(=O)N/C(=C/c3ccc(C)s3)C2=O)c1 was read as HT1080 IDH1KD tx inconclusive, TDP1 cell CPT 21µM*, HT1080NT lethal -27%, TDP1 cell noCPT 16µM* and IL-1B inflam inh 0.
CCc1ccc(-c2ccc(SCc3ccccn3)nn2)cc1 was read as HT1080 IDH1KD tx -10%, TDP1 cell CPT 4%, HT1080NT lethal -13%, TDP1 cell noCPT inconclusive and IL-1B inflam inh inconclusive.
NS(=O)(=O)c1ccc(CCNC(=O)Cc2ccccc2[N+](=O)[O-])cc1 was read as HT1080 IDH1KD tx -5%, TDP1 cell CPT -9%, HT1080NT lethal -8%, TDP1 cell noCPT -10% and IL-1B inflam inh 30.
`NC(=O)c1ncn([C@@H]2O[C@H](CNCc3cccn3-c3ccncc3)[C@@H](O)[C@H]2O)n1` gave HT1080 IDH1KD tx -3%, TDP1 cell CPT 19%, HT1080NT lethal -6%, TDP1 cell noCPT 2% and IL-1B inflam inh 14.
`CCc1nc(CN2CCN(Cc3ccc(F)c(F)c3)C(CCO)C2)c(C)[nH]1` (centres undefined) gave HT1080 IDH1KD tx -3%, TDP1 cell CPT -1%, HT1080NT lethal -2%, TDP1 cell noCPT -1% and IL-1B inflam inh -18.
